# Bioassay records (PubChem BioAssay)
# A selection: hits, their analogues and other compounds. The true share with any hit is near 4.1%.
# ssDAF-12 act: activates DAF-12 receptor from parasite S. stercoralis | HEK293 ssDAF-12/GRIP1 lit1-tk-luc reporter, luminescence; % of 3 µM dafachronic acid response | activation, % at 6.8 µM | 1% of 370,000 active | AID 652126;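 active = activation above the mean over all tested compounds plus 3 SD, cut at about 0.9% in these data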;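 also: 0% = DMSO-only wells and 100% = 3 µM delta7-dafachronic acid wells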
# hgDAF12 agonist: activates the H. glycines DAF-12 receptor ligand-binding domain. activation, % at 6.8 µM. HEK293 GAL4-hgDAF12 UAS-luciferase reporter, agonist luminescence; normalized to butyrate control. 1.8% of 370,000 active. AID 687014;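 active = activation above a cutoff set at the mean of all screened compounds plus 3 SD, cut at about 10% in these data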;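 also: 0% = DMSO wells and 100% = sodium butyrate wells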
# hcDAF-12 act: activators of H. contortus DAF-12 nuclear receptor | HEK293 hcDAF-12 lit1-tk-luc reporter, luminescence; 0% DMSO, 100% Δ7-dafachronic acid | activation, % at 6.8 µM | 1.4% of 370,000 active | AID 652067;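 active = activation above the mean of all tested compounds plus 3 SD, cut at about 5.5% in these data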;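 also: 100% = response to 3 µM Δ7-dafachronic acid high control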
# DAX1 inh-1: inhibits human nuclear receptor DAX1 | P51843 | HEK293 Gal4-DAX1 luciferase reporter, luminescence | inhibition, % at 6.75 µM | 0.99% of 340,000 active | AID 504766;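 active = inhibition above the mean over all tested compounds plus 3 SD, cut at about 4.2% in these data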;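 also: 0% = DAX1-transfected cells with DMSO and 100% = empty-vector control cells with DMSO; inhibition shows as a rise in luminescence from relieved DAX1 repression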
# Target sequence (P51843 207-470 limits assumed): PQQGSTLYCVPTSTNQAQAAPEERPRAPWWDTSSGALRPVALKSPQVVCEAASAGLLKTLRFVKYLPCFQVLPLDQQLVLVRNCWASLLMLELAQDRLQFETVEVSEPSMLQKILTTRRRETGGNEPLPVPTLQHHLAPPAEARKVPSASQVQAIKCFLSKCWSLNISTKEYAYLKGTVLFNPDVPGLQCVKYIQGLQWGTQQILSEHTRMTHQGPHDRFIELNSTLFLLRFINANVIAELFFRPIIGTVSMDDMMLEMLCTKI
# DAX1 inh-2: inhibitors of DAX1 repression of SF-1 activated StAR promoter; 1.1% of 370,000 active; inhibition, % at 6.8 µM; AID 652010; HEK293T StAR-luciferase reporter, SF-1/DAX-1 repression relief;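 active = inhibition above the mean over all tested compounds plus 3 SD, cut at about 3.6% in these data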;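 also: 0% = DAX-1 cells with DMSO and 100% = cells lacking DAX-1 with DMSO; higher inhibition means more luminescence from relief of DAX-1 repression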
# hgDAF12 conf: hgDAF-12 agonism, confirmation assay; shares compounds with hgDAF12 agonist; HEK293 GAL4-hgDAF12 luciferase reporter, agonist mode; percent of butyrate response; activation, % at 6.8 µM; 80% of 3,300 active;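 active = mean activation over triplicate wells above the hit cutoff derived from the earlier primary screen, cut at about 11% in these data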;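 also: 0% = DMSO low control and 100% = 2 mM sodium butyrate high control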
# LXR ag 2: LXR-beta agonism as DAF-12 counter-screen; activation, % at 6.8 µM; shares compounds with hgDAF12 agonist; AID 743051; 3,300 tested, under 10 active; HEK293 Gal4-LXR luciferase reporter, 24 h;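 active = mean activation of the triplicate above a set limit carried over from the primary screen, none filed active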
# * = called active by the depositor; . = no result given.
SMILES,ssDAF-12 act,hgDAF12 agonist,hcDAF-12 act,DAX1 inh-1,DAX1 inh-2,hgDAF12 conf,LXR ag 2
CCCn1cnc2cc(NC(=O)c3cccs3)ccc21,0,13*,3,2,1,10,0
CN(C)S(=O)(=O)c1ccc2nc(COCc3nc4ccc(S(=O)(=O)N(C)C)cc4[nH]3)[nH]c2c1,-1,2,3,.,.,.,.
O=C(Nc1ncccn1)c1cccc(Cl)c1,1,-1,5,.,0,.,.
Cc1cc2nc(-c3ccc(SCC(=O)Nc4ccc(S(=O)(=O)NC5CC5)cc4)nc3)[nH]c2cc1C,1.2*,16*,5.6*,0,4.5*,17*,1
N#Cc1cccc(NC(=O)CSc2nnc(-c3n[nH]c4ccccc34)o2)c1,0,15*,1,1,-1,10,0
COc1cccc(S(=O)(=O)N(C)C[C@H]2OCc3cn(nn3)CCCC(=O)N([C@@H](C)CO)C[C@@H]2C)c1,-1,-1,0,.,1,.,.
Cc1ccc(NC(=O)NCC2CC2(Cl)Cl)cc1 (centres undefined),0,13*,4,2,2,10,0
CC(=O)NC(Cc1ccccc1F)C(=O)NC1CCN(c2ncccc2[N+](=O)[O-])CC1 (centres undefined),-2,1,-1,3,-1,.,.
COc1ccccc1-n1cnnc1SC(C)C(=O)Nc1cccc([N+](=O)[O-])c1 (centres undefined),-1,-3,-2,-1,0,.,.
Clc1cccc(CNc2ccn3nc(-c4ccccc4)cc3n2)c1,-1,8,3,.,2,.,.
O=[N+]([O-])c1ccccc1/C=N/Nc1nccnc1Cl,0,6,1,1,1,.,.
Cc1cc(C(=O)NC(Cc2c[nH]c3ccccc23)C(=O)O)c(C)o1 (centres undefined),0,1,2,1,0,.,.
COC(=O)[C@]12C[C@H](CC(=O)NCc3cccs3)C(=O)N(CCC3=CCCCC3)C1=C[C@H](C(C)C)O[C@@H]2C1CC1,-2,3,1,.,-1,.,.
Cc1cc(C)cc(-c2c(C(=O)c3ccc(Br)cc3)[nH]c(N)c2C(=O)NCc2ccc(Cl)cc2)c1,-1,0,1,.,.,.,.
Clc1ccc(COn2nnc3ccccc32)c(Cl)c1,0,14*,5,4.5*,4.0*,18*,1
COc1cccc(N2CCN(C(=O)c3ccc4nc(N5CCCCC5)sc4c3)CC2)c1,0,21*,1,5.5*,3,8,0
COC(=O)[C@]12C[C@H](CC(=O)N3CCCCC3)C(=O)N(CCc3ccc(OC)c(OC)c3)C1=C[C@H](C(C)C)O[C@@H]2C1CC1,-1,4,-1,.,0,.,.
Cc1ccc(NC(=O)c2ccccc2F)nc1,0,14*,4,3,3,14*,1
C[C@@H]1C[C@H](O)CCCCCC(=O)Cc2cc(O)cc(O)c2C(=O)O1,-1,1,-3,.,0,.,.
COc1ccccc1C(CNC(=O)CN1C(=O)NC(C)(c2ccc3ccccc3c2)C1=O)N1CCCC1 (centres undefined),-1,1,-1,-1,1,.,.
Cc1ccc2[nH]c(O)c(N=Nc3ccccc3[N+](=O)[O-])c2c1,0,3,3,1,1,.,.
C[C@H]1Cn2cnc(C(=O)N(C)Cc3ccccc3)c2C(=O)N1,0,30*,1,.,0,0,0
C/C(=N/NC(=O)c1ccoc1C)c1ccc(N2CCOCC2)cc1,0,19*,3,0,3.7*,3,0
CC(C)(C)NC(=O)CSc1nnc(-c2ccncc2)n1Cc1ccccc1,-1,14*,0,2,0,1,0
Cc1ccc2nc(-c3ccco3)c(Cc3ccsc3)n2c1,-1,3,1,.,0,.,.
CC(=O)Oc1ccccc1/C=C/c1ccc2ccccc2[n+]1C,1.9*,13*,6.0*,4,2,11*,0
OCCOCCNc1ncnc2c1cnn2-c1ccc(Cl)cc1,0,15*,5,3,4.5*,17*,1
CC1=C(C(=O)OCc2ccccc2)C(c2ccc(C)cc2)NC(=O)N1 (centres undefined),-2,-1,-2,-1,0,.,.
Cc1ccc(C(=O)Nc2cc3c(cc2Cl)OCCCO3)cc1,1,17*,4,3,2,13*,0
